Laboratory results taken from PubChem BioAssay.
Values joined by “and” are separate entries in the source; they are usually repeats but may differ in a detail not shown here. Equal entries are not always repeated. Active and inactive are the calls of the source.

What was measured:
[1] = target: Albumin (Bos taurus) (UniProt P02769); assay: compounds binding labelled BSA control protein – biochemical, small-molecule microarray, Alexa647 label, 635/667 nm fluorescence, artefact control for SMM control protein annotation, profiling panel (AID 1118); details: BSA-A647 binding, fluorescence 635 nm, higher = more signal;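 further: score merges 667 nm emission intensity and signal-to-noise per printed compound spot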
[2] = probe aXIP binding to arrayed compounds – biochemical, NeuroSMM set, 635/667 nm fluorescence, primary screen (AID 1119); details: small-molecule microarray, higher = more signal, called active from +8 up or from −8 down;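 further: probe is the protein aXip251-270 applied at 1 µg/mL to compound-printed slides; binding of probe to printed compounds measured as 667 nm fluorescence plus signal to noise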
[3] = probe aNOTCH3 binding on compound microarray – biochemical, small-molecule microarray, 635/667 nm fluorescence, primary screen (AID 1120); details: higher = more signal;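 further: probe is a biotin-tagged antibody raised against NOTCH3 rather than NOTCH3 protein; score merges spot fluorescence near 667 nm with spot signal to noise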
[4] = probe aNOTCH2 binding on compound microarray – biochemical, small-molecule microarray, 635/667 nm fluorescence, primary screen (AID 1121); details: higher = more signal;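 further: score merges feature fluorescence read at 667 nm with its signal to noise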
[5] = target: Carbonic anhydrase 2 (Homo sapiens) (UniProt P00918); assay: compounds binding carbonic anhydrase 2 – biochemical, small-molecule microarray, Alexa647-labelled CAII, profiling panel (AID 1122); details: CAII-A647 binding fluorescence, higher = more signal
[6] = COS7 lysate on small-molecule microarray, probe aHis, 635 nm (AID 1123); details: COS7 cell lysate, fluorescence, higher = more signal;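 further: z-score combines 667nm fluorescence intensity with signal-to-noise per printed compound spot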
[7] = probe aLAP1 signal on lysate-treated microarray – cell lysate, small-molecule microarray, COS7 lysate, primary screen (AID 1124); details: probe aLAP1, fluorescence, higher = more signal;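 further: lysate comes from COS7 cells expressing LAP1 and is applied at 0.3 µg/mL; score merges spot fluorescence near 667 nm with signal-to-noise over triplicate slides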
[8] = test system: Sam68 (KHDRBS1); assay: compounds binding KHDRBS1 protein – biochemical, small-molecule microarray, 635 nm fluorescence, primary screen (AID 1125); details: higher = more signal;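 further: score merges 667 nm channel intensity with signal to noise over triplicate slides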
[9] = test system: Chordin-like protein 2 (CHRDL2); assay: compounds binding chordin-like 2 – biochemical, small-molecule microarray, 635 nm fluorescence, primary screen (AID 1126); details: fluorescence 635 nm, higher = more signal;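 further: printed compound slides probed with Chrdl2 protein at 4 µg/mL for 1 h at 4 C; score merges 667 nm emission intensity with signal to noise over three replicate slides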
[10] = target: Concanavalin-A (Canavalia ensiformis) (UniProt P02866); assay: compounds binding concanavalin A lectin – biochemical, small-molecule microarray, Alexa647 label, 635 nm, artefact control for SMM control protein annotation, primary screen (AID 1127); details: ConA-A647 binding fluorescence, higher = more signal;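 further: z combines 667 nm emission intensity with signal-to-noise across three replicate slides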
[11] = compounds binding Alexa647 anti-His antibody – biochemical, small-molecule microarray, 635 nm fluorescence, artefact control for SMM control protein annotation, primary screen (AID 1128); details: higher = more signal;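 further: score merges feature fluorescence with signal-to-noise for each printed compound spot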
[12] = test system: Human papillomavirus type 1a E7 protein (residues 1-88); assay: HPV1a E7 small-molecule binders, primary screen, biochemical, small-molecule microarray, residues 1-88, 635 nm (AID 1129); details: small-molecule microarray binding, fluorescence 635 nm; higher = more signal
[13] = target: Focal adhesion kinase 1 (Homo sapiens) (UniProt Q05397); assay: PTK2 protein binding on printed compound slides – biochemical, small-molecule microarray, 635/667 nm fluorescence, BSA, DTT, primary screen (AID 1130); details: 635 nm fluorescence, higher = more signal;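 further: composite of spot emission at 667 nm and signal to noise over triplicate slides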
[14] = test system: Fibrinogen (Alexa647-labelled); assay: Alexa647-fibrinogen binding to printed small molecules – biochemical, small-molecule microarray, 635/667 nm fluorescence, artefact control for SMM control-protein annotation, profiling panel (AID 1131); details: fibrinogen-A647 binding fluorescence, higher = more signal;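 further: z-score merges 667 nm fluorescence with per-spot signal-to-noise over triplicate slides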
[15] = target: Follistatin (Homo sapiens) (UniProt P19883); assay: FST protein binding to printed compounds – biochemical, small-molecule microarray, 635/667 nm fluorescence, primary screen (AID 1132); details: 635 nm fluorescence, higher = more signal
[16] = target: Fibroblast growth factor 2 (Homo sapiens) (UniProt P09038); assay: basic fibroblast growth factor binding to printed compounds – biochemical, small-molecule microarray, 635/667 nm fluorescence, primary screen (AID 1133); details: FGF2, fluorescence 635/667, higher = more signal
[17] = JC-1 mitochondrial potential readout, lung cancer cells – cell-based, A549, JC-1 fluorescence, basal, 24 h, 100 nL, profiling panel (AID 1138); details: higher = more signal;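 further: A549 lung adenocarcinoma cells under basal conditions with no added stimulus; test concentration not given here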
[18] = test system: Lefty1; assay: Lefty1 protein binding to printed compounds – biochemical, small-molecule microarray, 635/667 nm fluorescence, primary screen (AID 1139); details: fluorescence 635/667, higher = more signal
[19] = test system: wheat germ agglutinin (Triticum aestivum), Alexa647-labelled; assay: Alexa647-WGA lectin binding to printed small molecules – biochemical, small-molecule microarray, 635/667 nm fluorescence, artefact control for SMM control-protein annotation, profiling panel (AID 1140); details: WGA-A647 binding, 635 nm fluorescence, higher = more signal;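 further: score merges 667 nm feature emission with signal to noise over triplicate slides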
[20] = target: Luciferin 4-monooxygenase (Photinus pyralis) (UniProt P08659); assay: inhibition of purified Photinus pyralis luciferase – biochemical, luminescence, purified enzyme, 2006 set, primary screen (AID 1141); details: purified firefly luciferase, SteadyGlo luminescence, 30 min; higher = more signal, called active from +8 up or from −8 down;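 further: cell-free assay with purified firefly luciferase at 100 ng per well in PBS; test concentration not given here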
Luciferin 4-monooxygenase (Photinus pyralis), sequence (P08659 whole entry, looked up): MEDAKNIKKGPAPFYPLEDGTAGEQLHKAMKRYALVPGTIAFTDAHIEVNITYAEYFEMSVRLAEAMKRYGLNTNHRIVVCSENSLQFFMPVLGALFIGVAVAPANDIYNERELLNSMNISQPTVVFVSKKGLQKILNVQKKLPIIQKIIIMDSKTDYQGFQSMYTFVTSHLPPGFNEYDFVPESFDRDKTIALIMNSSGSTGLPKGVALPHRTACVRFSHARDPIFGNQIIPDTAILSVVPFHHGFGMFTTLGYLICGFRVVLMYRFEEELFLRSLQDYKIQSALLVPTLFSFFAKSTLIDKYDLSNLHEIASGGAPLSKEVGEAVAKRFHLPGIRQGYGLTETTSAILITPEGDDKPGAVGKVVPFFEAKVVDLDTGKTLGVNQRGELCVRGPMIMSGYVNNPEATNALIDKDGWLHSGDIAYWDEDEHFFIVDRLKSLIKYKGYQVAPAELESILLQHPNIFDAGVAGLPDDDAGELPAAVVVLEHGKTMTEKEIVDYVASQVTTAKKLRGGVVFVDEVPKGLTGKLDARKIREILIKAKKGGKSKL

Focal adhesion kinase 1 (Homo sapiens), sequence (Q05397 whole entry, looked up): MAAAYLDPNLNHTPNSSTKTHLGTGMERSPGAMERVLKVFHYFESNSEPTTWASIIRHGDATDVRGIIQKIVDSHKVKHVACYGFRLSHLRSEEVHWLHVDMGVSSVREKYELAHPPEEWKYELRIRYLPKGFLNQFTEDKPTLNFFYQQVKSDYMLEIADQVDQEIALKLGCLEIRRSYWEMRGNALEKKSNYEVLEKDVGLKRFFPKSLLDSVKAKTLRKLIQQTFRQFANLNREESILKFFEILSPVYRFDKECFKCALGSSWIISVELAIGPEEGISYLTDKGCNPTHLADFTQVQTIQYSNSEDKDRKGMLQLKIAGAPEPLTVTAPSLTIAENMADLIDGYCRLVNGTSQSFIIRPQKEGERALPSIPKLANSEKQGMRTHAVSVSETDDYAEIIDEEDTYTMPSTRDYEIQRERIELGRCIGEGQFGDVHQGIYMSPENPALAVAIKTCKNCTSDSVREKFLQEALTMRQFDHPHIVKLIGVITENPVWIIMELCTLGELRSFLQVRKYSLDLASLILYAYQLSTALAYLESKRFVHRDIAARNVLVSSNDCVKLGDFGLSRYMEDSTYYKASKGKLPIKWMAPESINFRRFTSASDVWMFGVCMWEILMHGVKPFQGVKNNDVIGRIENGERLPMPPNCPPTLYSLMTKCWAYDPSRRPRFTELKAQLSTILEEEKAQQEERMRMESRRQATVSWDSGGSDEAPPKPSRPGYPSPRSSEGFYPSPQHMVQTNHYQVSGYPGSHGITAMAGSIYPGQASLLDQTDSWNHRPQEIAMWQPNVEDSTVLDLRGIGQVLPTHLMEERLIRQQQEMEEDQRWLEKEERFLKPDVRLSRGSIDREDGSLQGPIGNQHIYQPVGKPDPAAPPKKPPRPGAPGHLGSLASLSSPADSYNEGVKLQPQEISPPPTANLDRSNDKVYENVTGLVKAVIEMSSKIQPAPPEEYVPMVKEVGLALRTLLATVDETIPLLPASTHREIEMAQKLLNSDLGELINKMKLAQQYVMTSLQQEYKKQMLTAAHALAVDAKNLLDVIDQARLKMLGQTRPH
Fibroblast growth factor 2 (Homo sapiens), sequence (P09038 whole entry, looked up): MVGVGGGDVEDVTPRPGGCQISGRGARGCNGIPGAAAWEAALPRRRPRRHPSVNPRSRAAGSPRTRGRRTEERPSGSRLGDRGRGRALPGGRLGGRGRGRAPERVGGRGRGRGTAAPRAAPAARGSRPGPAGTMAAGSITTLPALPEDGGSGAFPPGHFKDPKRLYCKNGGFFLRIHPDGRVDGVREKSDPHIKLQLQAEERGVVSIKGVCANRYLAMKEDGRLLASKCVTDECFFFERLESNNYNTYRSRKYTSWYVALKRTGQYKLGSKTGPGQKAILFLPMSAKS
Albumin (Bos taurus), sequence (P02769 whole entry, looked up): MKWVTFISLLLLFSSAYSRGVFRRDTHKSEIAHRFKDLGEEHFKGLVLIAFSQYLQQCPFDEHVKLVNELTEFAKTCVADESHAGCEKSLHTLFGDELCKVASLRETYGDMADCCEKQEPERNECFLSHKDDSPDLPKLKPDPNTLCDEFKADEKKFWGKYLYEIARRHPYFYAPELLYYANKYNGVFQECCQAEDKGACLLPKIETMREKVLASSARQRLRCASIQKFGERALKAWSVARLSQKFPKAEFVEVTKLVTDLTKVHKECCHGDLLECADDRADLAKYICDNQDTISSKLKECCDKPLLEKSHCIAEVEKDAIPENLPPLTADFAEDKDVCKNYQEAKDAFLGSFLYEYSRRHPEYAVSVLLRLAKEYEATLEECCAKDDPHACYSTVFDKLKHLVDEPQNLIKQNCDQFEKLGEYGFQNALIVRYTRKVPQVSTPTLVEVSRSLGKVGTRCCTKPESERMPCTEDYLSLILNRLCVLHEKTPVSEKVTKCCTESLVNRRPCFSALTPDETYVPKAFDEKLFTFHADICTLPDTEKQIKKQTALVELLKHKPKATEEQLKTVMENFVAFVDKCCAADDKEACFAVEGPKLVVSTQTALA
Concanavalin-A (Canavalia ensiformis), sequence (P02866 whole entry, looked up): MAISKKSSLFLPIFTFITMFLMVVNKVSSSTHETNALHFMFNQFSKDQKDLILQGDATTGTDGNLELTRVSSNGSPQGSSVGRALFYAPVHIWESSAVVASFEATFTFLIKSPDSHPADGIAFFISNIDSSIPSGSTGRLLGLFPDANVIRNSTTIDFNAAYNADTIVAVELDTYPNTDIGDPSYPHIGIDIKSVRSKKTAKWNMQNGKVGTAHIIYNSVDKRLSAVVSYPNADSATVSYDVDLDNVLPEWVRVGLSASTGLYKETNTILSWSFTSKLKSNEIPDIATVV
Follistatin (Homo sapiens), sequence (P19883 whole entry, looked up): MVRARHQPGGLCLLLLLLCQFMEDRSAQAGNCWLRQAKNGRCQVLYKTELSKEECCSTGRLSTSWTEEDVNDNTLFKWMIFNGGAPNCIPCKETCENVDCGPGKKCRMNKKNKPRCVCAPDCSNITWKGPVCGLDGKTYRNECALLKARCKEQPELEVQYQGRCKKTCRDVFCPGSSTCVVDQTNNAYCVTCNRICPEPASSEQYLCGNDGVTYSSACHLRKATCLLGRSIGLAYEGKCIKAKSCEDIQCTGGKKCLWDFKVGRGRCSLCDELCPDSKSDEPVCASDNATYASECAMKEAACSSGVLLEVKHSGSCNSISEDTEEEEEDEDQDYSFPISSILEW

C[C@@H](c1ccccc1)N1C(=O)[C@H]2[C@H]3[C@H](O)[C@H](O)CC(=O)[C@@H]3CC[C@H]2C1=O
composite z-score [1]: 0.294
composite Z-score [2]: 0.28 (inactive)
composite z-score [3]: -0.0345
composite z-score [4]: -0.0843
composite z-score [5]: 0.149
composite z-score [6]: 0.438
composite z-score [7]: 0.727
composite z-score [8]: 0.661
composite z-score [9]: 0.433
composite z-score [10]: 0.583
composite z-score [11]: 0.338
composite z-score [12]: 0.793
composite z-score [13]: 0.866
composite z-score [14]: 0.212
composite z-score [15]: 0.605
composite z-score [16]: 1.08
z-score [17]: 0.792
composite z-score [18]: 1.64
composite z-score [19]: 0.108
z-score [20]: -1.87 (inactive)

C=CC[C@@H](O)c1ccc(OCCO)cc1
composite z-score [1]: -0.155 and -0.308
composite Z-score [2]: 0.0022 (inactive) and 0.259 (inactive)
composite z-score [3]: -0.506 and -0.643
composite z-score [4]: -0.222 and -0.176
composite z-score [5]: 0.492 and 0.807
composite z-score [6]: -0.638 and -0.478
composite z-score [7]: -0.585 and -0.612
composite z-score [8]: -0.813 and -0.661
composite z-score [9]: -1.56 and -1.81
composite z-score [10]: -0.831 and -1.48
composite z-score [11]: 0.7 and -0.687
composite z-score [12]: 0.301 and -0.59
composite z-score [13]: -0.595 and -0.79
composite z-score [14]: -1.34 and -0.494
composite z-score [15]: 0.716 and -0.517
composite z-score [16]: -0.418 and -1.58
z-score [17]: 0.856 and 0.491
composite z-score [18]: -0.146 and -0.805
composite z-score [19]: -0.455 and 0.763
z-score [20]: -6.43 (inactive) and -6.38 (inactive)

C=CCN(CCCCC)C(=O)C(c1cccs1)N(C(=O)/C=C\C(=O)O)c1ccc(CCO)cc1 (stereo not given)
composite z-score [1]: 0.516 and -0.0786
composite Z-score [2]: 0.598 (inactive) and -0.378 (inactive)
composite z-score [3]: -0.499 and -0.508
composite z-score [4]: -0.183 and -0.0859
composite z-score [5]: 0.821 and 0.562
composite z-score [6]: 0.455 and -0.0142
composite z-score [7]: 0.411 and 0.0933
composite z-score [8]: -0.815 and -0.524
composite z-score [9]: -0.96 and -1.97
composite z-score [10]: -0.222 and -0.806
composite z-score [11]: -0.206 and -1.12
composite z-score [12]: -0.502 and -0.625
composite z-score [13]: -0.279 and -0.0021
composite z-score [14]: -1.39 and -1.21
composite z-score [15]: -1.43 and -0.996
composite z-score [16]: -1.54 and -1.4
z-score [17]: 0.868 and 0.897
composite z-score [18]: -1.07 and -1.27
composite z-score [19]: -0.573 and -0.325
z-score [20]: -1.24 (inactive) and -0.887 (inactive)

C=CCN(C(=O)C1N(C(C)(C)CO)C(=O)C2C(C(=O)O)C3C=CC21O3)C(C)(C)C (stereo not given)
composite z-score [1]: -0.768 and -1.3
composite Z-score [2]: -0.057 (inactive) and -0.12 (inactive)
composite z-score [3]: -0.664 and -0.47
composite z-score [4]: -0.154 and -0.208
composite z-score [5]: 0.856 and 0.799
composite z-score [6]: -1.2 and 0.643
composite z-score [7]: -0.393 and 1.52
composite z-score [8]: -0.967 and -0.65
composite z-score [9]: -3.3 and -1.67
composite z-score [10]: -0.855 and -1.83
composite z-score [11]: -0.574 and -1.26
composite z-score [12]: -0.937 and -0.349
composite z-score [13]: -0.892 and -0.328
composite z-score [14]: -2.12 and 0.119
composite z-score [15]: -1.98 and -1.82
composite z-score [16]: -2.47 and -2.04
z-score [17]: -0.377 and 0.637
composite z-score [18]: -2.81 and -2.22
composite z-score [19]: -1.64 and 0.157
z-score [20]: 0.0864 (inactive) and -0.639 (inactive)

C=CCN(Cc1ccccc1)C(=O)C(c1cccs1)N(C(=O)/C=C\C(=O)O)c1ccc(CCO)cc1 (stereo not given)
composite z-score [1]: -0.047 and 0.278
composite Z-score [2]: -0.18 (inactive) and -0.296 (inactive)
composite z-score [3]: -0.532 and -0.475
composite z-score [4]: -0.213 and -0.2
composite z-score [5]: 0.824 and 0.335
composite z-score [6]: -0.577 and -0.107
composite z-score [7]: -0.0165 and -0.602
composite z-score [8]: -0.581 and -1.13
composite z-score [9]: -2.94 and -1.92
composite z-score [10]: -0.772 and -0.564
composite z-score [11]: -1.02 and -0.261
composite z-score [12]: 0.285 and -0.623
composite z-score [13]: -0.411 and -0.574
composite z-score [14]: -1.94 and -2.45
composite z-score [15]: -1.48 and -1.4
composite z-score [16]: -1.78 and -1.47
z-score [17]: 0.579 and 0.559
composite z-score [18]: -1.9 and -1.42
composite z-score [19]: -0.99 and -0.888
z-score [20]: 0.666 (inactive) and 0.381 (inactive)

CC[C@@H]1C(Sc2ccccc2)C(C(=O)O)[C@H](c2ccc(C)cc2)N1S(=O)(=O)c1ccc(C)cc1 (stereo not given in full)
composite z-score [1]: 0.978 and 0.899
composite Z-score [2]: 0.242 (inactive) and 1.85 (inactive)
composite z-score [3]: 0.411 and -0.022
composite z-score [4]: 0.0739 and -0.0635
composite z-score [5]: 0.232 and 0.755
composite z-score [6]: 0.893 and 2.52
composite z-score [7]: 0.541 and 0.418
composite z-score [8]: 1.33 and 1.3
composite z-score [9]: -0.682 and -0.367
composite z-score [10]: 1.22 and 1.09
composite z-score [11]: 1.81 and 0.489
composite z-score [12]: 1.25 and 1.17
composite z-score [13]: 0.994 and 0.704
composite z-score [14]: 1.03
composite z-score [15]: 0.427 and 0.634
composite z-score [16]: -0.375 and -0.193
z-score [17]: -0.102 and 0.13
composite z-score [18]: -0.642 and 0.533
composite z-score [19]: 0.707 and 0.804
z-score [20]: 0.534 (inactive) and -0.0047 (inactive)

CC(C)=NOCc1ccc(-c2cn([C@@H]3COC[C@H]3O)nn2)cc1
composite z-score [1]: 0.655
composite Z-score [2]: 0.43 (inactive)
composite z-score [3]: -0.0179
composite z-score [4]: -0.131
composite z-score [5]: -0.132
composite z-score [6]: 0.355
composite z-score [7]: -0.116
composite z-score [8]: -0.103
composite z-score [9]: 0.329
composite z-score [10]: 0.0843
composite z-score [11]: 1.03
composite z-score [12]: 0.245
composite z-score [13]: -0.115
composite z-score [14]: -0.4
composite z-score [15]: 0.218
composite z-score [16]: 0.299
z-score [17]: 0.11
composite z-score [18]: 0.402
composite z-score [19]: -0.132
z-score [20]: -1.12 (inactive)

COC(=O)C1=C(C)N(Cc2ccccc2)[C@]23O[C@](C(=O)OC)(C(=O)N2[C@@H]1c1ccccc1)[C@H]1C(=O)N(C)C(=O)[C@H]13
composite z-score [1]: 0.899 and 0.489
composite Z-score [2]: -0.0443 (inactive) and 0.0886 (inactive)
composite z-score [3]: -0.212 and 0.0751
composite z-score [4]: -0.116 and -0.148
composite z-score [5]: 0.354 and 0.309
composite z-score [6]: 0.909 and 0.901
composite z-score [7]: 0.262 and -0.0393
composite z-score [8]: 1.19 and 0.0927
composite z-score [9]: 0.0101 and 0.385
composite z-score [10]: 1.08 and -0.174
composite z-score [11]: 0.561 and 1.01
composite z-score [12]: 1.12 and 0.878
composite z-score [13]: -0.178 and -0.0654
composite z-score [14]: 0.938 and 0.0407
composite z-score [15]: 0.368 and 0.409
composite z-score [16]: 0.219 and 0.4
z-score [17]: -0.993 and 1.4
composite z-score [18]: 0.817 and 1.17
composite z-score [19]: 0.638 and 0.366
z-score [20]: -0.576 (inactive) and -1.35 (inactive)

C=C[C@@H](C)[C@H](O)c1ccc(O)c2ccccc12
composite z-score [1]: -0.0066 and 0.457
composite Z-score [2]: 0.342 (inactive) and 0.259 (inactive)
composite z-score [3]: -0.209 and -0.454
composite z-score [4]: -0.247 and -0.223
composite z-score [5]: -0.211 and -0.59
composite z-score [6]: 0.294 and -0.0874
composite z-score [7]: 0.279 and -0.559
composite z-score [8]: -0.309 and -1.66
composite z-score [9]: 1.34 and 0.0548
composite z-score [10]: -0.418 and -1.3
composite z-score [11]: -0.181 and 1.87
composite z-score [12]: -0.7 and -1.54
composite z-score [13]: 0.825 and -0.491
composite z-score [14]: 0.837 and -0.449
composite z-score [15]: 1.31 and 0.663
composite z-score [16]: 1.14 and 0.0819
z-score [17]: -0.832 and -0.689
composite z-score [18]: 0.948 and -0.871
composite z-score [19]: 0.0825 and -0.52
z-score [20]: 0.546 (inactive) and 0.338 (inactive)
